High-throughput results (PubChem BioAssay)
A selection: hits, their analogues and other compounds. The true share with any hit is near 7.3%.
NPC1 promoter act = activators of NPC1 promoter | Huh7 NPC1 promoter luciferase reporter, 24 h | Potency, µM (titrated, usually from 9.22 µM), for the others: at the highest dose activation, usual class: activators | hit rate 2.4% among 320,000; note: % of control where 0% means no effect; nearly all actives have a fitted effect of over 60% in size
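Compounds in DMSO were transferred onto Huh7 NPC1-luciferase reporter cells pre-incubated 2 h; after 24 h at 37 °C, Amplite reagent was dispensed and luminescence recorded 10 min later.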
FLuc counter = inhibits or activates purified firefly luciferase, miR-21 counter-screen; purified FLuc, Km substrates, luminescence inhibition; Potency, µM (highest dose often 57.5 µM), for inactives: top-dose activity change, negative = inhibition, hits mostly inhibitors; hit rate 6.9% among 360,000;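 note: plate controls were vehicle for no effect and reference inhibitor for full effect; nearly all actives have a fitted effect of over 55% in size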
Target sequence (P08659 whole entry, looked up): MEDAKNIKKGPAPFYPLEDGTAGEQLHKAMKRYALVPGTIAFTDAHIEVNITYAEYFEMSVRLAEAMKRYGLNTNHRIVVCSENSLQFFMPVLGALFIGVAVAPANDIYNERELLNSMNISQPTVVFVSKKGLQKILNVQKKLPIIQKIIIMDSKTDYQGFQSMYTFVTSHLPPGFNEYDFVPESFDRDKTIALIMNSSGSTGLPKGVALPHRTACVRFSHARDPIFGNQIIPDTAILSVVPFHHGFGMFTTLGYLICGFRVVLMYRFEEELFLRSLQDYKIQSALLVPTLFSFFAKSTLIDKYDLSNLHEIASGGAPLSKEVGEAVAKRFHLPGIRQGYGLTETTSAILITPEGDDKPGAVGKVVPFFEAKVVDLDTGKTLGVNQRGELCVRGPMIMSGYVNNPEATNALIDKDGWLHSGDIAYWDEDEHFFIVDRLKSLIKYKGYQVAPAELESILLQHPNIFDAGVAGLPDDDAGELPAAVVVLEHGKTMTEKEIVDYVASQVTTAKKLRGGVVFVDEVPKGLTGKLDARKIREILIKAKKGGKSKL
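Biochemical qHTS of compounds, final roughly 60 µM downward over six points, against 10 nM purified firefly luciferase using Km concentrations of substrates (10 uM D-luciferin, 10 uM ATP) in Tris acetate pH 7.5 buffer; luminescence output.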
ELG1 genotox = induces genotoxicity in HEK293T cells with luciferase-tagged ELG1 | HEK293T ELG1-luciferase reporter, luminescence, 16 h | Potency, µM (series often up to 46 µM), without a hit: at the top dose activity change, positive = activation, most hits filed as activators | hit rate 1.3% among 330,000 | AID 504466; note: % of control where 0% means no effect; nearly all actives have a fitted effect of over 60% in size
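Reporter readout depends on ELG1 protein level, which increases with genetic stress. After 16 hr compound exposure at 37 °C, luciferase activity was quantified using ONE-Glo.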
SMN2 splice up = enhancers of SMN2 splice variant expression; Potency, µM (top dose mostly 46.1 µM), inactives show top-dose activity change, positive = activation, most hits filed as activators; AID 1458; HEK293 SMN2-luciferase splicing reporter, luminescence, 30-36 h; hit rate 2.8% among 210,000; note: % of control where 0% means no effect; nearly all actives have a fitted effect of over 55% in size
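HEK293 cells carry an SMN2 minigene-luciferase reporter in which exon 7 inclusion puts luciferase in frame. Cells were seeded at 2000 cells/well, attached for 10-12 hours, then exposed to compounds for 30-36 hours at 37C before ONE-Glo luminescence.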
Rab9 promoter act = Rab9 promoter activation. Huh7 Rab9 promoter-luciferase reporter, luminescence, 24 h. Potency, µM (top dose mostly 9.22 µM), for the others: at the top dose activation, negative = inhibition, usual class: activators. AID 485297. hit rate 2.8% among 320,000; note: % of control where 0% means no effect; nearly all actives have a fitted effect of over 60% in size
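Luminescence from Amplite-detected luciferase (10 minutes, ambient) reports Rab9 promoter activation. Before that, stable Rab9-luciferase Huh7 cells (1500/well, reduced-serum OP-MEM I plus 10% FBS) were exposed to compound for 24 hours at 37C.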
p53 reactivator = restores transcriptional activity of mutant p53 | hit rate 0.063% among 320,000 | H1299 p53-A138V BP100-luciferase reporter, luminescence, 24 h | Potency, µM (titrated, usually from 92.2 µM), for inactives: at the highest dose activity change, positive = activation, hits mostly activators; note: % of control where 0% means no effect; nearly all actives have a fitted effect of over 45% in size
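H1299 (p53-null), stable ts p53-A138V + BP100-Luc; 1000 cells/well, Opti-MEM/10% FBS; cpd 4 pt, 1:5; 24 h, 37 deg C, 5% CO2; detection reagent 10 min RT; luminescence.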
* marks the source's active call; other numbers are inactive results; ? = inconclusive; . = not tested or not shown; [ ] = remark or other dose. Calls come from the whole dose curve; as a rule, active = well fitted curve in the direction sought with a large enough effect; inconclusive = small, poorly fitted or top-dose-only effect, or another doubt; inactive = no such curve, though single readings can be large; an effect the other way counts as inactive or inconclusive. Potency is the fitted concentration of half-maximal effect.

SMILES	NPC1 promoter act	FLuc counter	ELG1 genotox	SMN2 splice up	Rab9 promoter act	p53 reactivator
CC1CCN(S(=O)(=O)c2ccc3c(c2)c(=O)c(C(=O)NC2CCCC2)cn3C)CC1	-2%	-2%	-3%	-14%	3%	4%
Cc1ccc(NS(=O)(=O)c2cccc(C(=O)N/N=C/c3ccc4c(c3)OCCO4)c2)c(C)c1	-2%	11µM*	-1%	-35%	1%	2%
Cc1cc(C2=NNC(=NC3CC3)SC2)c(C)n1-c1ccccc1	-32%	0.076µM*	-10%	-101%	-40%	-26%
O=C(OCc1ccccc1Cl)c1ccc(-c2nnn(Cc3ccccc3Cl)n2)cc1	.	-6%	.	7%	.	.
CCn1c(C)cc(O)c(C(=O)Nc2cccc(Cl)c2)c1=O	28%	-5%	9%	.	?	-2%
Clc1ccc2nc(N3CCCCC3)sc2c1	1.4µM*	2.7µM*	?	11µM*	2.5µM*	?
CCc1ccc(/C=C/C(=O)c2c(C)cc(C)[nH]c2=O)cc1	-5%	?	-52%	-76%	-10%	-29%
COc1ccc(/C=C/c2nc3ccccc3n2Cc2ccccc2OC)cc1	3.2µM*	0.85µM*	?	7.9µM*	?	?
O=C(CSC1=Nc2ccccc2N=C(c2ccc(F)cc2)C1)NCc1ccc(Cl)cc1	.	7%	.	.	.	.
CN(C)c1ccc(C2Nc3cccc4cccc(c34)N2)cc1	?	17µM*	?	.	?	17%
COc1ccc(Cl)cc1NC(=O)Cn1c(=O)n(Cc2nc(C)no2)c(=O)c2ccccc21	.	2%	.	.	.	.
COc1ccc(NC(=O)Cn2nnc(C(=O)NCc3ccccc3Cl)c2N)cc1Cl	.	0%	.	.	.	.
Cc1cc(C(=O)OCC(=O)c2ccccc2)c2ccccc2n1	-6%	?	3%	.	-3%	2%
O=S(=O)(Nc1cccc(-c2ccc(N3CCCCCC3)nn2)c1)c1ccccc1F	16%	19µM*	?	.	?	?
Cc1cccc(-c2nc(C#N)c(NCc3ccco3)o2)c1	?	11µM*	?	.	?	10%
O=C(OCC(=O)N1CCc2ccccc21)c1ccccc1F	3%	4.8µM*	12%	.	4%	19%
CCOC(=O)c1ccccc1NC(=O)C1CCCO1 (configuration not stated)	0%	3%	-1%	.	1%	.
C[C@H]1Cc2c(-c3ccccc3)nc3c(c2CO1)CN(S(=O)(=O)c1ccc2c(c1)OCCN2C)CC3	.	.	.	-4%[9.22 µM]	.	.
CCc1cc(C(=O)Nc2nc(-c3ccccn3)cs2)sc1C	24%	12µM*	5%	.	24%	24%
CCN(CC(=O)Nc1c(F)cccc1F)C(=O)CNC(=O)c1ccc(Br)o1	-4%	6%	-1%	.	-1%	-8%
Cc1cc(C(=O)COC(=O)c2n[nH]c(=O)c3ccccc23)c(C)n1C(C)C	27%	1.7µM*	?	.	?	23%
COc1ccc(-c2cc3c(=O)n(CC(=O)NCc4ccc(C)cc4)ncn3n2)cc1	3%	-17%	?	.	16%	.
Cc1c(C(=O)Nc2ccncc2)oc2ccccc12	15%	19µM*	?	-24%	14%	17%
Cc1ccc(C(=O)c2cn(CC(=O)Nc3ccc(C(C)C)cc3)c3nc(C)ccc3c2=O)cc1	.	3%	.	.	.	.
CCc1ccc(OCC(=O)O/N=C(\N)c2cccnc2)cc1	3%	?	8%	.	17%	5%
SMILES	NPC1 promoter act	FLuc counter	ELG1 genotox	SMN2 splice up	Rab9 promoter act	p53 reactivator
O=C(O)c1ccc(COc2ccc(CO)cc2Cl)cc1	?	5.4µM*	9.2µM*	?	4.5µM*	21%
COc1ccc(-c2nc3cc(NC(=O)COc4ccc(C)c(C)c4)ccc3o2)cc1	.	6%	.	.	.	.
O=C(Nc1ccccc1Cl)C1CCN(c2nc3ccccc3[nH]2)CC1	.	0%	.	.	.	.
NC(=O)CSc1nc(C2CC2)nc2sc3c(c12)CCCC3	2.8µM*	1.5µM*	9.2µM*	.	2.5µM*	16%
CCOc1ccc(/C=N/NS(=O)(=O)c2ccc(C)cc2)cc1OC	-1%	-2%	0%	.	2%	1%
O=C(Nc1ccc2c(c1)ncn2C1CCCCC1)c1ccco1	?	13µM*	?	23%	3.5µM*	?
COc1cccc(C2Cc3ccccc3C(=O)O2)c1 (configuration not stated)	1%	-21%	1%	-6%	0%	4%
Cc1cccc(NC(=O)C2CCCN2S(=O)(=O)c2ccc3nc(-c4ccccc4)[nH]c3c2)c1 (configuration not stated)	.	-14%	.	.	.	.
CNc1nc(-c2ccc3c(c2)CCN3C(=O)c2ccccc2C)cs1	4µM*	7.6µM*	?	22µM*	2.2µM*	11%
CC1CCN(C(=O)CN2CCSc3ccc(S(=O)(=O)N(C)C)cc32)CC1	.	5%	.	.	.	.
Nc1c(-c2ccccc2)cnc2c(-c3ccccc3)cnn12	0.32µM*	0.24µM*	0.73µM*	.	0.11µM*	?
COc1ccccc1N1CCN(/N=C/c2cccc(O)c2)CC1	19%	13µM*	?	6%	?	6%
Cc1ccc(/C=N/NC(=O)c2cc3c(ccc4ccccc43)o2)o1	5%	?	-4%	.	3%	.
O=C(CC(=O)c1ccccc1)Nc1ccccn1	2.5µM*	11µM*	15µM*	.	1.8µM*	?
C/C(=N\NC(=O)c1ccc(F)cc1)c1cccc(NC(=O)c2cccc(F)c2)c1	5%	-18%	-8%	.	5%	13%
O=C(c1cc(-c2cccs2)on1)N1CCOCC1	2.8µM*	19µM*	?	?	?	?
Nc1nc2c(c(=O)[nH]1)C(c1ccccc1)C1=C(N2)c2ccccc2C1=O (configuration not stated)	4%	-3%	3%	.	1%	-3%
NS(=O)(=O)c1ccc2nc(NC(=O)CS(=O)(=O)c3ccccc3)sc2c1	-3%	-13%	-1%[9.26 µM]	.	9%	-1%
Cc1cccc(NC(=O)c2ccc(N3CCOCC3)c([N+](=O)[O-])c2)n1	19%	?	17%	?	?	-5%
CCOC(=O)c1ccc(NC(=O)C(=O)NCc2ccco2)cc1	9%	-13%	?	7%	21%	1%
OCCNc1c2ccccc2nc2c(F)c(F)c(F)c(F)c12	-18%	-2%	-18%	10%	-28%	?
CN(C)c1ccc(C(=O)c2ccc(N(C)C)c3ccccc23)cc1	-7%	15µM*	?	?	-19%	?
CCCOc1ccc(C2C(=O)N(C3CCCCCC3)CC(=O)N2CCC2=CCCCC2)cc1OC (configuration not stated)	.	-7%	.	.	.	.
CCCOc1c(Br)cc(C2C3=C(CCCC3=O)N(C)C3=C2C(=O)CCC3)cc1OC	-2%	-1%	0%	12%	1%	7%
CC(C)C(=O)N1CCN(c2nc3ccc(Cl)cc3s2)CC1	2.5µM*	?	?	.	?	6%
N#Cc1nc(Nc2cccc(Cl)c2)c2ncn(C3CCCC3)c2n1	3.5µM*	1.3µM*	?	.	1%	?
